# Source: PubChem BioAssay
# Inconclusive results are not listed. Calls of active or inactive are those of the source. Unless noted, how the calls were made is not given here.
# Assays:
# [1] = target: Pantothenate synthetase (Mycobacterium tuberculosis (strain ATCC 25618 / H37Rv)) (UniProt P9WIL5); assay: Recombinant Mtb pantothenate synthetase (PanC) inhibitors, coupled enzyme, confirmatory (AID 375); details: coupled enzyme assay; at 10 µM, stronger effect = higher value;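 further: 0% = full reaction with vehicle and 100% = no enzyme background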
# Chain of Pantothenate synthetase (Mycobacterium tuberculosis (strain ATCC 25618 / H37Rv)) (P9WIL5 whole entry, looked up): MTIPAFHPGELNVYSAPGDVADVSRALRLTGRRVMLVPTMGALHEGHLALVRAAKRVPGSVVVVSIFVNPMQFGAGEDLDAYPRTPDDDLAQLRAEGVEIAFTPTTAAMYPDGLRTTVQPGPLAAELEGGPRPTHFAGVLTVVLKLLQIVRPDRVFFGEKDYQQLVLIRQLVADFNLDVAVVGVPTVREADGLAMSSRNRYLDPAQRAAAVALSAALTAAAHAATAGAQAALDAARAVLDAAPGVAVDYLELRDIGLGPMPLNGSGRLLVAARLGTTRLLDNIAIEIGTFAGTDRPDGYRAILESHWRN
# [2] = SK-BR-3 cell growth inhibitors, pilot screen, 24 h, human (AID 572;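 active means viability at or below 10% of carrier control in both of two separate runs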;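 further: compound exposure lasted between 18 and 24 h rather than exactly 24 h; 100% = carrier-treated control wells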); details: SK-BR-3 viability, CellTiter-Glo luminescence, at 10 µM, stronger effect = lower value
# [3] = HUVEC growth inhibition – cell-based, human, primary screen (AID 575;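 active means viability at or below 30% in both replicate assays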;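 further: 100% = median of untreated cell wells with 0.1% DMSO on each plate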); details: HUVEC proliferation, CellTiter-Glo luminescence, 72 h; at 10 µM; stronger effect = lower value
# [4] = growth inhibitors of H69AR lung tumor, primary screen, human, duplicate replicates (AID 580;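 active means viability at or under a set limit in both replicates, limit being median viability minus 3 SD, cut at about 48% in these data, passing the limit was not always enough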;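 further: 100% = mean luminescence of untreated wells and 0% = no signal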); details: H69AR lung tumor cells viability, ATP luminescence, 72 h; at 10 µM; stronger effect = lower value
# [5] = reversal of MRP1-mediated doxorubicin resistance, pilot screen, H69AR cells, doxorubicin co-treatment (AID 601;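 active means viability loss from added drug above about 55%, and viability with drug at most 40%, in both replicates, limit read from the data, passing the limit was not always enough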); details: CellTiter-Glo, 72 h, at 10 µM; for differential viability (reversal): stronger effect = higher value
# [6] = 384-well plate pilot, post-Golgi transport modulator project, inhibition of yeast transport mutant growth (AID 636; in the data active means inhibition above about 31%); details: absorbance 615 nm, about 18 h, stronger effect = higher value
# [7] = growth suppression of yeast trafficking mutant, preliminary HTS, modulators of trafficking downstream of Golgi apparatus project, 1536-format plate, OD 615 nm (AID 637; in the data active means inhibition above about 30%); details: yeast transport mutant growth, absorbance 615 nm, 18 h; stronger effect = higher value
# [8] = OD615 S. cerevisiae growth inhibition, permissive medium, pilot counter-assay, permissive growth control for S. cerevisiae lifespan shortening project (AID 705;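 active means growth inhibition above 25% in both replicates, a cutoff set 3 SD above the mean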); details: OD615, 24 h, at 10 µM, stronger effect = higher value
# [9] = Restrictive medium S. cerevisiae growth inhibition, OD615, pilot screen of yeast lifespan reduction project, restrictive growth control (AID 706;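 active means growth inhibition above a set limit, 3 SD over mean compound inhibition, in both replicates, cut at about 43% in these data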;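 further: modified DeaD lifespan yeast strain shifted to restrictive glucose medium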); details: OD615, 48 h, at 10 µM, stronger effect = higher value
# [10] = viability gain of MRP-1-high H69AR cells under doxorubicin, pilot screen, MRP-1 activator project, CellTiter-Glo, duplicate (AID 807;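 active means viability increase at or above a cutoff of the median across tested compounds plus 3 SD, cut at about 8.5% in these data, passing the limit was not always enough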;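 further: compound pretreatment 18-22 h then 72 h combined with doxorubicin; 0% = doxorubicin alone and 100% = vehicle without doxorubicin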); details: H69AR viability with doxorubicin, CellTiter-Glo luminescence; at 10 µM; stronger effect = higher value
# [11] = growth suppression of beta-catenin knockout HCT116, pilot screen, human colon tumor cells (AID 823;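 active means cell viability at or below a set limit in both duplicate runs, the limit being the all-compound median minus 4 SD, cut at about 23% in these data, passing the limit was not always enough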;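 further: 0% = wells killed by 20 µM Hyamine and 100% = untreated DMSO cell wells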); details: CellTiter-Glo, 60 h, at 10 µM, stronger effect = lower value
# [12] = inhibitors of the yeast RAM network, pilot screen, dse1pr::URA3 reporter, 5-FOA selection (AID 869;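 active means inhibition over a set limit, the all-compound mean plus 3 SD, in both replicate runs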;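 further: 0% = DMSO wells with no growth and 100% = 10 µM 1-NA-PP1 with full growth; RAM network block rescues cells from 5-FOA so hits raise OD615 growth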); details: S. cerevisiae dse1pr::URA3 5-FOA growth, OD615, 2 d, at 10 µM, stronger effect = higher value
# [13] = H69AR cells + 2 uM doxorubicin, measured here: viability with 2 uM doxorubicin, stronger effect = lower value
# [14] = H69AR cells, compound alone cytotoxicity
SMILES,inhibition [1],viability [2],viability [3],viability [4],differential viability (reversal) ([5]; H69AR cells + 2 uM doxorubicin),"viability [5, 13] [%]","viability [5, 14] [%]",inhibition [6],inhibition [7],growth inhibition [8],growth inhibition [9],viability increase [10],viability [11],inhibition [12]
CN(C)[C@@H]1C(=O)C(C(N)=O)=C(O)[C@@]2(O)C(=O)C3=C(O)c4c(O)cccc4[C@@](C)(O)[C@H]3[C@H](O)[C@@H]12,3% (inactive),115% (inactive),101% (inactive),103% (inactive),2.03% (inactive),101,103,0.52% (inactive),1.17% (inactive),,,,,
CN1C[C@H](CNC(=O)OCc2ccccc2)C[C@@H]2c3cccc4c3c(cn4C)C[C@H]21,4% (inactive),,2.42% (active),66.3% (inactive),1.09% (inactive),65.2,66.3,,,,,,,
O=c1[nH]c(=O)n(Cc2ccc(F)cc2)c(O)c1C=NCCCN1CCOCC1,0% (inactive),,96% (inactive),95.5% (inactive),3.54% (inactive),91.9,95.5,-1.6% (inactive),-2.22% (inactive),,,,,
Cc1ccccc1-n1c(O)c(C=NCCN2CCOCC2)c(=O)[nH]c1=O,2% (inactive),,97.6% (inactive),92.4% (inactive),-3.12% (inactive),95.5,92.4,-5.87% (inactive),-8.41% (inactive),,,,,
CCCCN1C(=O)NC(=O)C2(Cc3c(nc4c(C)cccn4c3=O)N3CCc4ccccc4C32)C1=O (stereo not drawn),3% (inactive),111% (inactive),,,-19.7% (inactive),75.6,55.8,3.56% (inactive),10.5% (inactive),,,,,
CCOC(=O)C(C)Oc1cc(C)cc2oc(=O)c3c(c12)CCCC3 (stereo not drawn),,,,,,,,,,-9.51% (inactive),-2.87% (inactive),-4.65% (inactive),70.3% (inactive),1.43% (inactive)
